# Measurements: PubChem BioAssay (EPA / NIEHS)
# Records with an inconclusive call do not appear. Activity calls are given as the source filed them. The calls were made as follows: active = hit-call score of the fitted dose curve at least 0.9, where 1 is the maximum; inconclusive = response in the unintended direction; inactive = score below 0.9.
# Molecular target: rat Neurokinin-3 Receptor (NK3), Tacr3 (gene 24808) (UniProt P16177)
# Experiment: NVS_GPCR_rNK3: NovaScreen (NVS) G Protein-Coupled Receptor Assay for rat Neurokinin-3 Receptor (NK3) (AID 2283310)
# In short: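 Rat cortical membranes; radioligand binding with filtration and scintillation counting, 2 h after dosing. Primary screen in duplicate at 25 uM, then concentration-response up to 50 uM; loss of binding signal relative to DMSO.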
# Chain of rat Neurokinin-3 Receptor (NK3), Tacr3 (gene 24808) (P16177 whole entry, looked up): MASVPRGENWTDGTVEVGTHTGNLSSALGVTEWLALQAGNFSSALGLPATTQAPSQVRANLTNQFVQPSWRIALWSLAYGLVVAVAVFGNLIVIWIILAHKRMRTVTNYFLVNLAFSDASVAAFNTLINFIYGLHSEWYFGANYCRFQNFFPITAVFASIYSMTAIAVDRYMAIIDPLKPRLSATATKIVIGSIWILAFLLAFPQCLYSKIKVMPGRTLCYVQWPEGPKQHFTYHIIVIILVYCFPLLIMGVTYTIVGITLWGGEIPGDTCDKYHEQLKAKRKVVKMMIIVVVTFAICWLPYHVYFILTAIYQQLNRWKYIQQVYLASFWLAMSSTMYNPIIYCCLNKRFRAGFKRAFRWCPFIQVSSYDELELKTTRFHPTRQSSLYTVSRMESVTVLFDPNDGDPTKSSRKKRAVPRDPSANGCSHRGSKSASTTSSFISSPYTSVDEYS
SMILES,AC50,outcome
CCCOC(=O)c1cc(O)c(O)c(O)c1,7.59 µM (active),–
CN(C[C@@H](CC[N+]12CCC(C3CCCCC3)(CC1)CC2)c1ccc(Cl)c(Cl)c1)C(=O)c1cc(C(F)(F)F)cc(C(F)(F)F)c1,5.47 µM (active),–
CCN(Cc1cccnc1)C(=O)c1cccc(Cl)c1[C@]1(C)C(=O)N(Cc2ccc(OC)cc2OC)c2ccc(Cl)cc21,9.75 µM (active),–
O=C1c2ccccc2C(=O)N1CCc1noc(-c2ccc(CN3CCCCCC3)s2)n1,–,inactive
CCCCCCCCOC(=O)c1cc(O)c(O)c(O)c1,–,inactive
COc1ccc2cc(S(=O)(=O)N[C@H](CC(=O)N[C@H](Cc3ccc(CN4[C@H](C)CCC[C@@H]4C)cc3)C(=O)N(C)C(C)C)c3ccc4c(c3)OCO4)ccc2c1,8.07 µM (active),–
CN(C)C(=O)C1(N2CCCCC2)CCN(CC[C@@]2(c3ccc(Cl)c(Cl)c3)CN(C(=O)c3ccccc3)CCO2)CC1,0.00216 µM (active),–
CN(C)c1ccc(C(=C2C=CC(=[N+](C)C)C=C2)c2ccc(N(C)C)cc2)cc1,11.5 µM (active),–
CC(O)CC(C)(C)O (centres undefined),–,inactive
